# Laboratory results as given in the supplement of paper PMC7801607.
# Legend:
# CHO = experiment: % viability of CHO cells (MTT); higher = less toxic; details: 48 h
# How it was run: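 Percent viability of CHO cells, relative to untreated cells, was read colorimetrically by tetrazolium (MTT) assay. Cells were seeded at 10^6 cells/well and treated for 48 h with compound at 2 or 20 µM in fresh medium.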
# HepG2-A16-CD81 = experiment: % inhibition of HepG2 viability (CellTiter-Glo); higher = more toxic; details: 5 µM
# [1] = system: Plasmodium falciparum NF54 stage IV/V gametocytes; experiment: % inhibition of gametocyte viability (PrestoBlue); higher = more inhibition; details: 48 h
# How it was run: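 Stage IV/V NF54 gametocytes were exposed to compound at 1 or 5 µM for 48 h at 37 °C under stationary, hypoxic conditions, then read by PrestoBlue fluorescence at 612 nm. The percent inhibition of gametocyte viability was normalised to vehicle and kill controls from one run.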
# [2] = system: Plasmodium falciparum NF54 asexual blood stage; experiment: % inhibition of asexual blood stage proliferation (pLDH); higher = more inhibition; details: 72 h
# How it was run: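 Ring-stage cultures of Plasmodium falciparum NF54 at 1% haematocrit and 2% parasitaemia were treated with compound at 2 or 20 µM in 96-well plates and kept for 72 h at 37 °C under 4% CO2, 3% O2 and 93% N2. Parasite survival was measured by the parasite lactate dehydrogenase assay, read colorimetrically at 620 nm. Percent inhibition of asexual proliferation was calculated relative to control wells, and the screen was carried out on two separate occasions.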
# [3] = system: Plasmodium falciparum NF54 stage IV/V gametocytes; experiment: % inhibition of gametocyte viability (ATP bioluminescence); higher = more inhibition; details: 24 h
# How it was run: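 Stage IV/V NF54 gametocytes were enriched on density gradients and seeded at 30,000 per well in 96-well plates with compound at 1 or 5 µM. Plates were incubated for 24 h at 37 °C. ATP was measured with the Promega BacTiter Glo bioluminescence system. Percent inhibition of gametocyte viability was normalised to DMSO and kill controls from a single run.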
# [4] = system: Plasmodium falciparum NF54 stage IV/V gametocytes; experiment: % inhibition of gametocyte viability (luciferase reporter); higher = more inhibition; details: 48 h
# How it was run: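 Percent inhibition was normalised to controls from a single run. Stage IV/V gametocytes of the NF54-Pfs16-GFP-Luc line, at 2% gametocytaemia and 2% haematocrit, were exposed to compound at 1 or 5 µM for 48 h at 37 °C under stationary, hypoxic conditions. Luminescence was then read from 30 µL lysate mixed with 30 µL Promega luciferin substrate on a GloMax-Multi+ reader with 10 s integration.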
# [5] = system: Plasmodium berghei ANKA liver stage in HepG2-A16-CD81; experiment: % inhibition of liver stage parasite viability (luciferase); higher = more inhibition; details: 5 µM; 48 h
# Method: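 Single-concentration screen of the MMV Pandemic Response Box. P. falciparum NF54 asexual blood stages: pLDH assay, 72 h at 37 °C, 2 and 20 µM, n=2. Stage IV/V gametocytes (NF54): luciferase reporter (NF54-Pfs16-GFP-Luc, 48 h), ATP bioluminescence (24 h) and PrestoBlue (48 h) at 1 and 5 µM, n=1. P. berghei liver stage (luciferase in HepG2-A16-CD81, 48 h post infection) at 5 µM, n=4. All normalised to DMSO and kill controls as % inhibition.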
# 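Wherever % inhibition of HepG2 viability (CellTiter-Glo) is given: HepG2-A16-CD81 hepatoma cells plated as in the liver-stage assay but without sporozoites, with DMSO wells as negative and 25 µM puromycin as positive control.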
Structure (SMILES),% viability of CHO cells (CHO; 2 µM) [%],% viability of CHO cells (CHO; 20 µM) [%],% inhibition of HepG2 viability (HepG2-A16-CD81) [%],% inhibition of gametocyte viability ([1]; 1 µM) [%],% inhibition of gametocyte viability ([1]; 5 µM) [%],% inhibition of asexual blood stage proliferation ([2]; 2 µM) [%],% inhibition of asexual blood stage proliferation ([2]; 20 µM) [%],% inhibition of gametocyte viability ([3]; 1 µM) [%],% inhibition of gametocyte viability ([3]; 5 µM) [%],% inhibition of gametocyte viability ([4]; 1 µM) [%],% inhibition of gametocyte viability ([4]; 5 µM) [%],% inhibition of liver stage parasite viability [5] [%]
O=C(Nc1nnc(-c2ccc(Cl)cc2)o1)c1nc2ccccc2s1,111,92.6,0.777,6.81,13.9,73.6,91.4,1.06,< 0,1.1,< 0,11
Cc1ccc(S(=O)(=O)Nc2cccc3cccnc23)cc1,76,-0.468,-5.32,13.9,< 0,55,103,< 0,47.3,< 0,5.04,27.6
CCc1nc2ccccn2c1C(=O)NCc1ccccc1,123,58.5,6.82,< 0,< 0,6.85,18.2,< 0,< 0,< 0,8.65,25.4
O=C(c1ccc(F)cc1)N1CCN2C(=O)c3ccccc3C12c1ccccc1 (stereo unspecified),116,109,-0.867,13.1,10.8,37.1,83.7,< 0,< 0,< 0,< 0,26
N[C@@H]1CN(c2c(F)cc3c(=O)c(C(=O)O)cn([C@@H]4C[C@@H]4F)c3c2Cl)CC12CC2,94.4,69.3,-1.55,< 0,10.3,36.2,99.6,< 0,< 0,0.138,< 0,-19.2
OC(Cn1cncn1)(Cn1cncn1)c1ccc(F)cc1F,76.1,-3.55,-1.31,< 0,< 0,-1.25,-5.32,< 0,< 0,< 0,< 0,19.2
CC(C)=CCC/C(C)=C/CNCCNC1C2CC3CC(C2)CC1C3 (stereo unspecified),93.3,65.4,17.1,51.3,89.7,11.7,93,78,90.8,< 0,42.1,21.8
CC[C@@]1(O)C(=O)OCc2c1cc1n(c2=O)Cc2cc3c(CN(C)C)c(O)ccc3nc2-1,88.8,67.7,35,21.5,26.1,14.3,82.3,6.83,< 0,1.24,5.33,60.8
O=C(Cc1ccccc1F)Nc1nc2ccccc2[nH]1,104,87.3,7.61,5.47,21.8,37.1,29.8,< 0,< 0,< 0,< 0,-7.69
Nc1nc(-c2ccccc2)nc2c1ncn2[C@@H]1O[C@H](COS(=O)(=O)NC(=O)c2ccccc2O)[C@@H](O)[C@H]1O,102,129,3.69,16.3,11,19.4,71.1,< 0,< 0,< 0,< 0,2.37
CCC(C)NCC(O)Cn1c2ccc(Cl)cc2c2cc(Cl)ccc21 (stereo unspecified),112,1.87,1.41,33.3,87.6,68.7,81.8,6.9,68.2,< 0,91,-2.71
O=C(Nc1nnc(-c2ccc(Cl)cc2)o1)c1ccc(F)cc1,94.3,106,-1.68,< 0,0.779,23.1,-13.5,< 0,< 0,< 0,1.27,63.4
NC(=O)c1ccccc1NC(=O)c1ccc(C(=O)Nc2ccccc2C(N)=O)cc1,87.5,120,0.348,< 0,< 0,5.85,13.6,< 0,< 0,< 0,0.0831,42
COc1ccc(SC(=O)N[C@H](CCC(=O)O)C(=O)O)cc1,114,122,3.46,< 0,58.8,58.1,103,< 0,6.16,23.9,62.8,19.9
O=C(O)c1cc(-c2ccccc2)nc2ccccc12,114,94,-0.148,< 0,< 0,27,90.2,1.38,< 0,1.7,< 0,38.5
O=C(Nc1[nH]c(=O)ncc1F)c1ccccc1,103,106,1.79,1.43,5.2,2.42,1.98,< 0,< 0,< 0,< 0,24.1
C[C@H]1CC[C@@]2(O)C(C)(C)[C@@H]3CC[C@@]2(C)[C@H]1C3,119,112,-2.52,< 0,< 0,7.01,18.1,< 0,< 0,< 0,< 0,29.2
COc1cc(NS(=O)(=O)c2ccc(C)cc2)c2ncccc2c1,118,94.1,-7.96,< 0,0.605,45.4,75.7,1.27,62.2,3.47,1.7,48.9
CCOCc1nc2c(N)nc3ccccc3c2n1CC(C)(C)O,84,69.2,8.2,8.02,14.8,58,77,< 0,< 0,2.74,5.55,18.3

Structure (SMILES),% viability of CHO cells (CHO; 2 µM) [%],% viability of CHO cells (CHO; 20 µM) [%],% inhibition of HepG2 viability (HepG2-A16-CD81) [%],% inhibition of gametocyte viability ([1]; 1 µM) [%],% inhibition of gametocyte viability ([1]; 5 µM) [%],% inhibition of asexual blood stage proliferation ([2]; 2 µM) [%],% inhibition of asexual blood stage proliferation ([2]; 20 µM) [%],% inhibition of gametocyte viability ([3]; 1 µM) [%],% inhibition of gametocyte viability ([3]; 5 µM) [%],% inhibition of gametocyte viability ([4]; 1 µM) [%],% inhibition of gametocyte viability ([4]; 5 µM) [%],% inhibition of liver stage parasite viability [5] [%]
C[C@@H](O)[C@H](N)C(=O)NS(=O)(=O)c1cccc(-c2ccc3[nH]ncc3c2)c1,85.2,96,-0.0475,35.8,19.7,-13.1,32,< 0,< 0,< 0,6.84,31.2
COc1ccc(CNC(=O)C(NS(=O)(=O)c2ccc3nc(C)sc3c2)C(C)C)cc1 (stereo unspecified),105,75.8,3.43,48.7,50.8,81.6,111,< 0,< 0,13.6,< 0,21.7
COc1ccc(-n2cnc3cc(NCc4ccco4)ccc32)cc1,93.6,94.6,1.83,< 0,< 0,29.7,44.9,2.7,< 0,< 0,< 0,-16.1
Nc1ccc(-c2nc3cc(C(F)(F)F)ccc3n2C23CC4CC(CC(C4)C2)C3)cc1,97.3,130,-7.13,22.2,19.2,10.3,67.9,< 0,< 0,< 0,< 0,20.5
O=C1[C@H](CC[C@H](O)c2ccc(F)cc2)[C@@H](c2ccc(O)cc2)N1c1ccc(F)cc1,94.9,113,-3.46,< 0,< 0,43.1,61,< 0,< 0,2.9,4.53,27.4
O=C(/C=C\n1cnc(-c2cc(C(F)(F)F)cc(C(F)(F)F)c2)n1)NNc1ccccn1,117,91.3,31.8,10.8,< 0,13.9,40,< 0,< 0,13.4,< 0,16.2
CC(=N)N1CC[C@H](SC2=C(C(=O)O)N3C(=O)[C@@H]([C@@H](C)O)[C@H]3C2)C1,85.2,33.9,-4.07,< 0,< 0,5.77,14.6,< 0,< 0,< 0,0.678,5.53
Nc1cc(N)c2nc(-c3ccccc3)c(Nc3ccc(F)cc3)nc2c1,97.5,88.4,12.8,< 0,< 0,91,92.4,< 0,19.7,< 0,< 0,43.9
N[C@H](CCC(=O)N[C@@H](Cc1c[nH]c2ccccc12)C(=O)O)C(=O)O,116,57.6,-8.85,< 0,3.44,28.8,43.7,4.77,< 0,6.42,< 0,21.3
O=S(=O)(Nc1cccc2cccnc12)c1ccccc1,85,121,5.35,4.79,< 0,8.89,70,< 0,< 0,< 0,< 0,0.562
CC(N)C(=O)NC(CCCCN)C(=O)NC(CCCNC(=N)N)C(=O)NC(Cc1c[nH]cn1)C(=O)NC(Cc1c[nH]cn1)C(=O)NCC(=O)NC(Cc1ccc(O)cc1)C(=O)NC(CCCCN)C(=O)NC(CCCNC(=N)N)C(=O)NC(CCCCN)C(=O)NC(Cc1ccccc1)C(=O)NC(Cc1c[nH]cn1)C(N)=O (stereo unspecified),105,102,-0.769,< 0,14.3,10.1,17.2,< 0,< 0,< 0,< 0,26.4
CC(C)n1cnc2c(NCc3ccccc3)nc(NCc3ccccc3)nc21,104,58.3,7.56,< 0,< 0,45.5,60.5,< 0,< 0,< 0,< 0,17.1
O=S(=O)(Nc1ccc(O)cc1)c1cccc2cccnc12,91.3,104,0.07,< 0,< 0,28.2,52.4,< 0,< 0,< 0,< 0,-2.62
CN(C)CCNC(=O)c1cccc2cccnc12,70.5,19.6,-1.05,< 0,< 0,9.84,-0.35,< 0,< 0,< 0,10.1,16.5
O=C(O)C[C@H]1CC[C@H](c2ccc(-c3ccc(Nc4ccc(C(F)(F)F)nc4)cn3)cc2)CC1,115,77.1,4.22,24.3,3.88,24.2,39.5,7.64,6.34,< 0,< 0,39.5
COc1ccc2nc(-c3ccccc3)cc(O)c2c1,85.4,80.2,6.13,< 0,7.99,66.9,94.3,29.5,13.5,< 0,8.89,78.6
CCc1cc(Cc2cnc(N)nc2N)cc2c1N(C)CCC2C (stereo unspecified),96.1,110,7.88,< 0,< 0,16.7,95.1,< 0,< 0,< 0,< 0,7.3
Cc1cc(C2CCCCC2)n(O)c(=O)c1,95.2,69.7,13.4,< 0,58.2,9.8,77.8,36.1,< 0,< 0,< 0,14.2
CCOC(=O)Nc1cc(NC(C)CC(C)CN(CC)CC)c2nc(-c3ccccc3)c(-c3ccccc3)nc2n1 (stereo unspecified),94,116,12.9,26.4,51.1,37.7,54.6,28,75,< 0,51.1,55.5
